In the library only some 19% were active in any assay of this set; here they are far more common.
TDP1 block: qHTS Assay for Inhibitors of Tyrosyl-DNA Phosphodiesterase (TDP1); Tyrosyl-DNA phosphodiesterase 1 (Homo sapiens), Q9NUW8; AID 485290, 2010; Potency, µM (titrated, usually from 130 µM), without a hit: at the highest dose activity change, negative = inhibition, actives largely listed as inhibitors; 350,000 compounds, 0.28% hits; recombinant TDP1, AlphaScreen DNA substrate cleavage; note: potency is the fitted concentration of half-maximal effect; nearly all actives have a fitted effect of over 40% in size
Target sequence (Q9NUW8 whole entry, looked up): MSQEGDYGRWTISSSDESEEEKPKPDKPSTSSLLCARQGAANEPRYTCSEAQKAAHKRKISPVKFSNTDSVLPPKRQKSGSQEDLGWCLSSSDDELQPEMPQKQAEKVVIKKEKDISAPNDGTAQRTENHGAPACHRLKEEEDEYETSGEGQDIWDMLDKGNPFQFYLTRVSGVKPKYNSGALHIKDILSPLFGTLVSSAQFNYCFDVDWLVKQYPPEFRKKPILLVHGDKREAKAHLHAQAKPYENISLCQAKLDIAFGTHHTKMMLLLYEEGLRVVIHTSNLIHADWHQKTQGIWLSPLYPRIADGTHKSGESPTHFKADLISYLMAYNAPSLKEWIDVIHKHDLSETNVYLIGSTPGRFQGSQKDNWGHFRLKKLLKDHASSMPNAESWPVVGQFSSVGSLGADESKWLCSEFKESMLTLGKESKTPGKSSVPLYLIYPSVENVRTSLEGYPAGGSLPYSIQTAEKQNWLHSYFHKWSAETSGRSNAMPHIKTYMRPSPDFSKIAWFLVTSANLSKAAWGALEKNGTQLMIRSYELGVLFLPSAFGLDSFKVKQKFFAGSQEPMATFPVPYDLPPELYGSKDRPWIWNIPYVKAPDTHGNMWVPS
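AlphaScreen read-out: signal falls as enzyme removes the 3' tyrosine-FITC from a 5'-biotinylated DNA oligo (15 nM, 5 min, RT). Enzyme was E. coli-made recombinant Tdp1 at 1 nM, exposed to compound for 15 min beforehand; beads 10 ug/ml, 10 min.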
DT40 TDP1 no CPT: qHTS for Inhibitors of human tyrosyl-DNA phosphodiesterase 1 (TDP1): qHTS in cells in absence of CPT. AID 686978, 2013. DT40 Tdp1-/- hTDP1 cells, no CPT, ATP luminescence, 48 h. Potency, µM (highest dose often 46.2 µM), for inactives: at the top dose activity change, negative = growth inhibition, actives largely listed as inhibitors. 420,000 compounds, 15% hits; note: potency is the fitted concentration of half-maximal effect; nearly all actives have a fitted effect of over 55% in size
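Stably hTDP1-transfected Tdp1-null chicken DT40 cells were treated with library compounds minus camptothecin and grown for at least 48 hr at 37 °C, after which cellular ATP was quantified by luminescence.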
ELG1 DNA repair: qHTS screen for small molecules that inhibit ELG1-dependent DNA repair in human embryonic kidney (HEK293T) cells expressing luciferase-tagged ELG1; HEK293T ELG1-luciferase reporter, luminescence, 16 h; DNA damage induced by 5-fluorouridine; Potency, µM (top dose mostly 46.1 µM), inactives show at the top dose activity change, negative = inhibition, actives largely listed as inhibitors; 330,000 compounds, 2.3% hits; AID 504467, 2011; note: potency is the fitted concentration of half-maximal effect; nearly all actives have a fitted effect of over 55% in size
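DMSO vehicle served as the neutral condition. Each well held 2,000 cells given 5-fluorouridine plus compound; after 16 hr at 37 °C/5% CO2, ONE-Glo was added and luciferase measured 30 min later.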
Giardia kill: Small Molecules that selectively kill Giardia lamblia: qHTS; Giardia lamblia trophozoite viability; activity change, % at 7.66 µM, hits read low; 340,000 compounds, 0.15% hits; AID 540267, 2011; in the data active = activity change below about -80%; inconclusive = between about -30% and that limit;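 note: parasites exposed to compound for two days anaerobically before the ATP read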
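Luminescent ATP signal served as the viability read-out, measured 15-30 min after adding ATP detection reagent to trophozoites that had been incubated with compounds for 48 hrs at 37 deg C anaerobically at 100 cells/well.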
TDP1 cell CPT: qHTS for Inhibitors of human tyrosyl-DNA phosphodiesterase 1 (TDP1): qHTS in cells in presence of CPT; AID 686979, 2013; 420,000 compounds, 12% hits; chicken DT40 Tdp1-/-;hTDP1 cells + 20 nM CPT, ATP luminescence, 48 h; Potency, µM (highest dose often 46.2 µM), without a hit: at the top dose activity change, negative = growth inhibition, hits mostly inhibitors; note: potency is the fitted concentration of half-maximal effect; nearly all actives have a fitted effect of over 55% in size
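Chicken DT40 Tdp1-/- cells complemented with human TDP1, 400 cells/well, exposed to compounds plus 20 nM camptothecin for at least 48 h at 37 C; viability read as ATP content by CellTiter-Glo luminescence.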
IL-1B inflam inh: qHTS for Inhibitors of Inflammasome Signaling: IL-1-beta AlphaLISA Primary Screen | THP-1 LPS/ATP IL-1B secretion, AlphaLISA, 16 h; hits give low values | activity change, % at 57.5 µM | 360,000 compounds, 4.7% hits; in the data active = activity change below about -50%; inconclusive = mostly about -30% to -49%
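THP-1 cells pretreated 1 hr with compounds (up to 57.5 uM final), then stimulated with LPS (250 ng/mL final) plus ATP (1.25 mM final); secreted IL-1B measured by AlphaLISA after 16 hr, decreased signal indicating inhibition.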
Numbers without * were called inactive; ? = inconclusive; nt = not tested or not shown; ! = not active in a repeat. Unless noted, calls come from the whole dose curve; as a rule, active = well fitted curve in the direction sought with a large enough effect; inconclusive = small, poorly fitted or top-dose-only effect, or another doubt; inactive = no such curve, though single readings can be large; an effect the other way counts as inactive or inconclusive. % is set by controls: 0 for no effect and ±100 for the full control effect.

SMILES | TDP1 block | DT40 TDP1 no CPT | ELG1 DNA repair | Giardia kill | TDP1 cell CPT | IL-1B inflam inh
O=C(c1cccs1)N1CCN(c2nc3c(F)cc(F)cc3s2)CC1 | 0.3% | ? | 3.5% | 10.3 | ? | ?
Cc1ccc(CNC(=O)CN2CCN(c3ccc(F)cc3)CC2)cc1 | 3.9% | ? | 1.0% | 8.0 | -20.2% | 29.6
Cc1ccc(Nc2c(-c3ccc(O)cc3)nc3cccc(C)n23)cc1 | 7.5% | ? | nt | nt | 23.1µM* | nt
CS(=O)(=O)c1ccc(C(=O)NCCN2C(=O)S/C(=C\c3cccnc3)C2=O)cc1[N+](=O)[O-] | 2.7% | 4.61µM* | ? | 12.8 | 3.66µM* | -98.0*
CC1CC(C)CN(C(=O)CNC(=O)c2sc3ccccc3c2Cl)C1 (stereo unspecified) | -4.3% | 23.1µM* | -4.7% | 40.7 | ? | -57.4*
CCCNC(=O)CS(=O)(=O)c1ccccc1 | nt | 3.7% | 19.8% | 15.7 | -0.1% | 0.1
CC(C)CCNC(=O)CSc1c2c(nc3ccc(Cl)cc13)CCCC2 | 4.7% | ? | nt | nt | ? | nt
COC(=O)C1CSC(C(=O)OC)N1C(=O)CN1CCN(c2ccc(OC)cc2)CC1 (stereo unspecified) | 3.6% | -15.3% | -3.7% | 7.5 | -7.7% | 11.6
CCC(C(=O)N(C)Cc1ccccc1)n1nc(C)c2sc3ccccc3c2c1=O (stereo unspecified) | 5.7% | 16.4µM* | nt | nt | ? | nt
COC(=O)c1[nH]c2ccc(C)cc2c1NC(=O)CN1CCN(c2ccc(F)cc2)CC1 | 6.8% | 15.8µM* | 9.2µM* | 1.0 | 11.2µM* | -6.1
O=C(Nc1ccccc1)C1CCCCN1S(=O)(=O)c1ccccc1 (stereo unspecified) | -2.7% | ? | 1.4% | 8.1 | -9.2% | 8.8
COc1ccc(CSc2ncnc3sccc23)cc1F | 0.0% | -17.2% | 5.6% | -17.3 | -17.7% | -5.4
CC(C)C[C@H]1CNC(=S)N1C[C@H]1CCCN1C[C@H](Cc1ccccc1)N1C[C@H](Cc2ccc(O)cc2)N(CC2CCCCCC2)C1=S | nt | 13µM* | nt | nt | 14.6µM* | -11.9
Cn1cccc1C(=O)N1CCC2(CCCN(c3ncccn3)C2)CC1 | nt | 0.651µM* | nt | nt | ? | nt
CCOc1ccc(/C=N/NC(=O)c2c(-c3ccccc3)noc2C)cc1 | 0.0% | -29.7% | ? | 2.2 | 13.9% | 41.4
COc1ccc(S(=O)(=O)N2CCN(C(=O)c3cc4c(s3)CCC4)CC2)cc1 | nt | ? | ? | 4.7 | ? | -17.9
c1ccc(CCNc2ncnc3ccccc23)cc1 | 3.1% | 0.651µM* | ? | -15.6 | 0.517µM* | 0.0
CC/C=C\C/C=C\C/C=C\C/C=C\C/C=C\C/C=C\CCC(=O)O[C@H](COCCCCCCCCCCCCCCCC)COP(=O)([O-])OCC[N+](C)(C)C | 6.2% | nt | nt | nt | nt | nt
Cc1onc(-c2ccccc2)c1-c1ccnn1S(=O)(=O)c1ccc(Cl)cc1 | 0.0% | -28.3% | ? | -4.0 | -3.6% | nt
O=C1COc2ccc(C(=O)/C=C/c3ccccc3)cc2N1 | 0.0% | 5.17µM* | 9.3% | 0.6 | 5.17µM* | -2.2
CCOC(=O)c1c(C)n(CCO)c2ccc(O)cc12 | 3.1% | -11.8% | nt | -15.0 | -8.2% | 14.0
COc1ccc(S(=O)(=O)N(C)c2ccc(C(=O)N3CCCCC3)cc2)cc1OC | nt | 20.6µM* | ? | 4.6 | 7.31µM* | 45.6
c1ccc(CNc2nc3ccccc3[nH]2)cc1 | -1.1% | 18.4µM* | ? | 0.3 | ? | -60.5*
Cc1cccc(OCC(=O)N(Cc2ccccc2)c2ccccn2)c1 | 0.0% | ? | nt | nt | ? | nt
CCOC(=O)Cc1cc(=O)n2[nH]c(C)c(-c3ccc(OC)cc3)c2n1 | 10.0% | ? | 4.8% | -7.3 | ? | -8.7
SMILES | TDP1 block | DT40 TDP1 no CPT | ELG1 DNA repair | Giardia kill | TDP1 cell CPT | IL-1B inflam inh
CC(=O)OC1CC(OC(C)=O)[C@]2(C)C(CC(OC(C)=O)[C@]3(C)C2CC[C@@]2(C)C(c4ccoc4)OC(=O)C4O[C@]432)C1(C)C (stereo partly specified) | 1.4% | ? | nt | nt | ? | nt
CC(=O)c1cccc(NC(=O)C(Cc2ccccc2)NS(=O)(=O)c2ccc(Br)s2)c1 (stereo unspecified) | -7.5% | -21.0% | nt | nt | -21.1% | nt
CCOC(=O)C(CC)n1nc(C)c2c(C)n(-c3ccc(C)cc3)nc2c1=O (stereo unspecified) | 2.5% | 16.4µM* | nt | nt | 18.4µM* | nt
Clc1cccc(Cc2c(-c3cccc(Br)c3)nc3c4ccccc4ccn23)c1 | nt | -20.9% | nt | nt | -29.0% | 34.4
CCCCCCOC(=O)C(C#N)c1nc2ccccc2nc1N1CCN(CC)CC1 (stereo unspecified) | 4.8% | 20.6µM* | -26.2% | -0.7 | ? | ?
CC(C)NC(=O)N(C)C[C@@H]1Oc2cc(Br)ccc2S(=O)(=O)N([C@@H](C)CO)C[C@H]1C | nt | 3.0% | nt | nt | 4.3% | -1.6
COc1ccc(-c2nnn(CC(=O)N(Cc3ccccc3Cl)C(C(=O)NCC3CCCO3)c3ccco3)n2)cc1 (stereo unspecified) | 8.3% | 18.4µM* | -4.5% | 16.9 | ? | 5.5
COc1ccc(/C=N/NC(=O)c2ccc(COc3cccc4cccnc34)cc2)cc1OC | 2.6% | 2.5% | ? | -1.0 | -14.3% | -5.2
O=C1C(Cl)=C(Nc2ccccc2O)C(=O)N1CCc1ccccc1 | 5.7% | -49.1% | 26.2% | 10.7 | -46.1% | 3.7
COc1ccc(CCNc2nc(SCc3ccccc3F)nc3ccccc23)cc1OC | 6.4% | 3.66µM* | nt | nt | 3.66µM* | nt
O=C(C[C@@H]1C/C=C\C[C@H](NC(=O)OCC2c3ccccc3-c3ccccc32)C(=O)OC[C@@H]2CCCN2C1=O)N[C@@H](CO)Cc1ccccc1 | -10.8% | 18.4µM* | ? | -4.6 | 18.4µM* | 15.1
Cc1sc2ncnc(N3CCC(C(=O)Nc4nc(-c5cccs5)cs4)CC3)c2c1C | 3.5% | 8.2µM* | 14.5% | 10.7 | 10.3µM* | 28.5
O=c1oc(-c2ccco2)nc2c1cnn2-c1ccccc1 | -2.0% | ? | 1.0% | 3.0 | ? | -19.3
CN1CCN(CC(=O)Nc2c(C(=O)c3ccccc3)oc3ccccc23)CC1 | 0.8% | ? | -3.5% | -9.1 | ? | -71.1*
CCOc1ccc2nc(NC(=O)CSc3ccc(Cl)cc3)sc2c1 | -2.3% | ? | 2.9% | -3.1 | ? | -1.2
N/C(=N\OC(=O)c1cccc2ccccc12)c1ccccn1 | nt | ? | ? | 3.1 | ? | 29.7

Screening data (PubChem)
